According to PubChem BioAssay (NCATS):
Results filed as inconclusive are left out. Where a call stands in place of a potency, no number is given. A number with no mark means an inactive call. Activity calls are given as the source filed them. Calls come from the whole dose curve; as a rule, active = well fitted inhibition curve with a large enough effect; inconclusive = small, poorly fitted or top-dose-only effect; inactive = no such curve, though single readings can be large or run the other way.

Columns and labels:
[1] = test system: Zika virus NS2B-NS3 protease (unlinked complex); assay: Primary screen GU Rhodamine qHTS for Zika virus inhibitors: Unlinked NS2B-NS3 protease assay (AID 1347159); note: nearly all actives have a fitted effect of over 60% in size
Method in brief: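 Unlinked NS2B/NS3, 25 nM; Rhod110 peptide, 1.5 microM; compounds, up to 114 microM. Reaction run 15 min at RT in 10 mM Tris-HCl pH 8.0, 0.01% Tween 20; kinetic fluorescence change fitted with a 4-parameter Hill model.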

[2] = test system: Zika virus NS2B-NS3 protease (linked construct); assay: Primary screen NINDS Rhodamine qHTS for Zika virus inhibitors (AID 1347160); note: nearly all actives have a fitted effect of over 55% in size
Method in brief: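 Single-chain NS2B-NS3 protease, 25 nM, pH 8.0; compounds preincubated 15 min. Activity: Rhodamine110 release from 1.5 microM substrate over 15 min, room temperature, data fitted to 4-parameter Hill.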
Potency is the fitted concentration of half-maximal effect.

SMILES | Potency [1] | Potency [2] | activity change, negative = inhibition [1] | activity change, negative = inhibition [2]
CCn1c(-c2nonc2N)nc2c(C#CC(C)(C)O)ncc(OCC3CCCNC3)c21 (stereo not drawn) | inactive | inactive | – | –
CNCCN1CCC(c2cc(CN(C)C(=O)c3cccc(Oc4ccccc4)c3)ccn2)CC1 | inactive | inactive | – | –
Cc1csc(N(C(=O)CSc2ccc(-c3ccccc3)nn2)C2CC2)n1 | inactive | inactive | – | –
CNC1CN(c2ccc3c(=O)c(C(=O)O)cn(-c4nccs4)c3n2)CC1OC (stereo not drawn) | – | – | 18.7% [at 19.1 µM] | 19.1% [at 10.7 µM]
Cc1cc2c(F)c(Oc3ncnn4cc(OCC(C)OC(=O)C(C)N)c(C)c34)ccc2[nH]1 (stereo not drawn) | inactive | inactive | – | –
Cc1cc(C(=O)Nc2cc(Oc3ccc4nc(NC(=O)C5CC5)cn4n3)ccc2C)n(C)n1 | inactive | inactive | – | –
COC1CC/C=C(\C)C(=O)Nc2cc(O)cc(c2)CC(C)CC(OC)C(O)C(C)/C=C(\C)C1OC(N)=O (stereo not drawn) | inactive | inactive | – | –
COC(=O)CC(O)CC(O)/C=C/c1c(C)ccc2c1C(OC(C)=O)CC(C)C2 (stereo not drawn) | inactive | inactive | – | –
CC(C)(CO)c1cc2cc(NC(=O)C3(c4ccc5c(c4)OC(F)(F)O5)CC3)c(F)cc2n1CC(O)CO (stereo not drawn) | inactive | inactive | – | –
COc1ccc(-c2cc3onc(-c4ccncc4)c3c(=O)n2C)cc1 | inactive | inactive | – | –
COc1ccc(S(=O)(=O)N2CCC[C@H]2C(=O)Nc2cc(C)cc(C)c2)cc1 | inactive | inactive | – | –
Cc1c(C(=O)Nc2ccc(N3CCC(N4CCOCC4)CC3)c(C#N)c2)cnn1-c1ccc(Cl)cc1 | inactive | inactive | – | –
OC1(CN2CCC(COc3noc4cccc(O[C@@H]5CCOC5)c34)CC2)CCOCC1 | inactive | inactive | – | –
O=C(NCCCN1CCOCC1)c1cnn2c(-c3ccccc3)cc(-c3ccccc3)nc12 | inactive | inactive | – | –
CNc1cc2[nH]c(=O)n(-c3ccc(NC(=O)NS(=O)(=O)c4ccc(Cl)s4)cc3)c(=O)c2cc1F | inactive | inactive | – | –
COc1ccc(NC(=O)C2C[C@H](C)CC[C@H]2C(C)C)cc1 (stereo partly drawn) | inactive | inactive | – | –
C=C1C(=O)OC2/C=C(\COC(C)=O)CC/C=C(\C=O)CC(OC(=O)CC(C)C)C12 (stereo not drawn) | inactive | inactive | – | –
COc1cc(C(C)=O)c(OC)c2c1OC(C)(C)C=C2 | inactive | inactive | – | –
CC1(C(=O)Nc2ccc(F)nc2)CCCN1c1nc(Nc2cc(C3CC3)[nH]n2)c2cccn2n1 (stereo not drawn) | inactive | inactive | – | –
O=C(Nc1cccnc1)c1cc(-c2ccnc(F)c2)ccc1OCc1ccccc1 | inactive | inactive | – | –
COc1ccc(CCc2nc3c(C)c(-c4c(C)noc4C)c(C)cc3n2CCN2CCOCC2)cc1 | inactive | inactive | – | –
CCOc1ccc(-n2c([C@@H](C)N(Cc3cccnc3)C(=O)Cc3ccc(OC(F)(F)F)cc3)nc3ncccc3c2=O)cc1 | inactive | inactive | – | –
CC[C@@H](C)[C@@H]1OC2(C=C[C@H]1C)C[C@@H]1C[C@H](C/C=C(\C)[C@H](O[C@H]3C[C@H](OC)[C@H](O[C@H]4C[C@H](OC)[C@H](NC(C)=O)[C@H](C)O4)[C@H](C)O3)[C@H](C)/C=C/C=C3\CO[C@H]4[C@H](O)C(C)=C[C@@H](C(=O)O1)[C@@]34O)O2 (stereo partly drawn) | inactive | inactive | – | –
C=CC(=O)N1CCN(C(=O)CNc2cc(-c3ccccc3Cl)c(Cl)cc2OC)CC1 | inactive | inactive | – | –
CCOC(=O)N1CCC(CN(Cc2ccc(Cl)cc2)Cc2ccc([N+](=O)[O-])s2)C1 (stereo not drawn) | inactive | inactive | – | –

SMILES | Potency [1] | Potency [2] | activity change, negative = inhibition [1] | activity change, negative = inhibition [2]
Fc1ccc(-c2cncc(CN3CCN(c4cccc5c4OCCO5)CC3)c2)cc1 | inactive | inactive | – | –
C=C(C)[C@@H]1CC[C@]2(C(=O)O)CC[C@]3(C(=O)O)[C@H](CCC4[C@@]5(C)CCC(=O)C(C)(C)C5CC[C@]43C)C12 (stereo partly drawn) | inactive | inactive | – | –
CC(C)(C)c1ccc(-c2nc3c(N4CCN(Cc5ccc6nccnc6c5)CC4)cccc3[nH]2)cc1 | inactive | inactive | – | –
O=C(Nc1ccccc1Cl)c1cnc2ccc(C3CCNCC3)cn12 | inactive | inactive | – | –
CC(C)c1cc(-c2ccc(F)c3ccccc23)nc(N)n1 | inactive | inactive | – | –
O=c1[nH]c2ccc(C#CCN3CCC(Cc4ccccc4)CC3)cc2[nH]1 | inactive | inactive | – | –
O=C(NC1CCN(CCCCC2(C(=O)NCC(F)(F)F)c3ccccc3-c3ccccc32)CC1)c1ccccc1-c1ccc(C(F)(F)F)cc1 | inactive | inactive | – | –
O=C(NC1CCC1)c1ccc(C#Cc2cccc(F)c2)nc1 | inactive | inactive | – | –
Nc1nc(Nc2ccc3c(c2)CCC(N2CCCC2)CC3)nn1-c1cc2c(nn1)-c1ccccc1CCC2 (stereo not drawn) | 50.1 µM (active) | inactive | – | –
CC(=O)O[C@H]1C[C@@](O)(C(C)C)[C@@H]2[C@@H](OC(=O)c3ccc(O)cc3)CC(C)=CC[C@@]12C | inactive | inactive | – | –
CC(C)n1nc(C#Cc2ccccc2)c2c(N)ncnc21 | inactive | inactive | – | –
Cc1c(C(=O)NCc2cccnc2)nn(-c2ccc(Cl)cc2Cl)c1-c1ccc(Cl)cc1 | inactive | inactive | – | –
C/C1=C\CCC2=CC(OC2=O)C(C)(C)/C=C/C1=O (stereo not drawn) | inactive | inactive | – | –
Cc1cc(NC(=O)NCCN2CCC(O)(Cc3ccccc3)CC2)c2ccccc2n1 | inactive | inactive | – | –
CC(=O)OC1CC(O)(C(C)C)C2C(OC(=O)c3ccc(O)cc3)C=C(C)C(=O)CC12C (stereo not drawn) | inactive | inactive | – | –
N#CSc1cc(SC#N)c(N)nc1N | inactive | inactive | – | –
O=C(Nc1cccnn1)N1CCN(c2nccc(-c3ccc(F)c(F)c3)n2)CC1 | inactive | inactive | – | –
COC1C=C(C)C(O)(CO)C2(C)CCCC(C)(C)C12 (stereo not drawn) | inactive | inactive | – | –
NC(=O)CCCSc1nc(N)nc(-c2c(Cl)cc3c4c(cccc24)COC3)n1 | inactive | inactive | – | –
O=C(NO)c1cnc(N2CCN(S(=O)(=O)c3ccc4ccccc4c3)CC2)nc1 | inactive | inactive | – | –
C=C1[C@H]2CC[C@H](C(=O)O)[C@@]23CC[C@H](C3)C1(C)C | inactive | inactive | – | –
Cc1cnc(-c2ccccc2C(C)C)nc1NCc1ccc(-n2ccnn2)cc1 | inactive | inactive | – | –
C[C@@H]1O[C@@H](O[C@H]2CC[C@@]3(C)C(CC[C@]4(C)C3CC=C3[C@@H]5CC(C)(C)CC[C@]5(C(=O)O[C@@H]5O[C@H](CO)[C@@H](O)[C@H](O)[C@H]5O)CC[C@]34C)[C@]2(C)CO)[C@H](O)[C@H](O[C@@H]2O[C@H](CO)[C@@H](O)[C@H](O)[C@H]2O)[C@H]1O (stereo partly drawn) | inactive | inactive | – | –
Cc1cc(Nc2nc(-c3ccccc3)nc3ccccc23)n[nH]1 | inactive | inactive | – | –
Cc1[nH]c(/C=C2\C(=O)Nc3ccc(F)cc32)c(C)c1C(=O)NCCN1CCCC1 | inactive | inactive | – | –

SMILES | Potency [1] | Potency [2] | activity change, negative = inhibition [1] | activity change, negative = inhibition [2]
Cc1nc(-c2cn3c(n2)-c2ccc(-c4cnn(C(C)(C)C(N)=O)c4)cc2OCC3)n(C(C)C)n1 | inactive | inactive | – | –
CCCCCCOC(=O)/N=C(\N)c1ccc(NCc2nc3cc(C(=O)N(CCC(=O)OCC)c4ccccn4)ccc3n2C)cc1 | inactive | inactive | – | –
CC(=O)O[C@@H]1CC[C@@]2(C)C(CC[C@]3(C)C2[C@H](O)C=C2[C@H]4[C@@H](C)[C@H](C)CC[C@]4(C)CC[C@]23C)[C@@]1(C)C(=O)O (stereo partly drawn) | 7.08 µM (active) | 11.2 µM (active) | – | –
CCCc1cc2c(N3CCN(C4=NCC(C)(C)S4)CC3)ncnc2s1 | inactive | inactive | – | –
O=C(NCCCc1ccccc1)c1cccc(-c2cc(O)c3ncccc3c2)c1 | 89.1 µM (active) | inactive | – | –
CNC(=O)c1ccc2c(c1)CCO[C@H]2CCN1CCN(c2ccc(OC)cc2)CC1 | inactive | inactive | – | –
COC(=O)c1ccc(N2CCN(C)CC2)c(NC(=O)c2cccc(OC)c2)c1 | inactive | inactive | – | –
COc1ccccc1-c1ccc(-c2cn(C(=O)N3CCCCC3Cc3ccccc3)nn2)cc1 (stereo not drawn) | inactive | inactive | – | –
Nc1ncnc2c1c(-c1ccc(Oc3ccccc3)cc1)nn2[C@@H]1CCCNC1 | inactive | inactive | – | –
CC(=O)NC[C@H]1CN(c2ccc(N3CCSCC3)c(F)c2)C(=O)O1 | inactive | inactive | – | –
COc1ccncc1C(=O)NC(=O)Nc1ccc(-c2ccccc2)c(C(F)(F)F)c1 | inactive | inactive | – | –
C[C@H](Nc1cc2c(-c3ccc4c(c3)OCO4)noc2cn1)c1ccccc1 | inactive | inactive | – | –
CN(C)S(=O)(=O)c1ccc(NC(=S)N2CCC(C(O)(c3ccccc3)c3ccccc3)CC2)cc1 | inactive | inactive | – | –
COc1ccc(CCc2nc3cc(-c4c(C)noc4C)ccc3n2CC(C)N2CCOCC2)cc1Cl (stereo not drawn) | inactive | inactive | – | –
COc1cc(N2CCOCC2)ccc1NC(=O)c1csc(-c2cccnc2)n1 | inactive | inactive | – | –
C=C1C(=O)O[C@@H]2C[C@H](C)[C@@H]3CC(=O)[C@H](O)[C@@]3(C)C[C@H]12 | inactive | inactive | – | –
C=C1C(=O)O[C@@H]2/C=C(\CO)CC/C=C(/C=O)C[C@@H](O)[C@@H]12 | inactive | inactive | – | –
CC(C)C[C@@H]1NC(=O)[C@@H](Cc2ccccc2)NC(=O)C(CCCCCC(=O)C2CO2)NC(=O)[C@@H]2CCCCN2C1=O (stereo partly drawn) | inactive | inactive | – | –
COCCNCc1ccc(-c2cc3nccc(Oc4ccc(NC(=O)C5(C(=O)Nc6ccc(F)cc6)CC5)cc4F)c3s2)nc1 | inactive | inactive | – | –
Cc1ccc(N2CCN(CCC3NC(=O)c4ccccc43)CC2)cc1C (stereo not drawn) | inactive | inactive | – | –
C=C1C(=O)OC2C(OC(=O)C=C(C)C)C(C)=C3C(=O)C=C(C)C3C(O)C12 (stereo not drawn) | inactive | inactive | – | –
C=C(C)C1CC(O)C(C)C12CC(O)C1(C)OC1C2O (stereo not drawn) | inactive | inactive | – | –
Cc1cc(N2CCN(C(=O)Oc3ccc(-c4ccccc4)cn3)CC2)c2ccccc2n1 | inactive | inactive | – | –
COc1ccc2cc3c(NC(=O)c4ccco4)nn(C)c3nc2c1 | inactive | inactive | – | –
